From PubChem BioAssay
Sampled rows, rich in hits. Any-hit rate of the full collection: about 4.2%.
tim23-1 inh: inhibits growth of tim23-1 mutant yeast. S. cerevisiae tim23-1 growth, BacTiter-Glo luminescence, 24 h. inhibition, % at 20 µM. 330,000 compounds, 1.3% hits. AID 463212;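 active means growth inhibition of the mutant yeast at or above 50%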;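 further: temperature-sensitive mutant grown at 25 °C; plate controls were DMSO-treated mutant yeast for no effect and medium wells lacking yeast for full effect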
V-ATPase pHluor: yeast V-ATPase proton transport regulation by pHLuorin; response, % at 10 µM; AID 504577; 350,000 compounds, 0.37% hits; S. cerevisiae, pHLuorin cytosolic pH fluorescence; in the data active means response mostly above about 7.3%, no sharp cut-off; inactive means mostly below about 5.4%; further: actives read high
TIM10 inh: inhibits growth of TIM10 yeast strain; S. cerevisiae TIM10 strain growth, BacTiter-Glo luminescence, 24 h; inhibition, % at 10 µM; 330,000 compounds, 1.4% hits; AID 463195;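 active means inhibition of 40% or more at the single tested concentration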;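 further: wild-type TIM10 isogenic control strain grown at permissive 25 °C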
tim10-1 inh: growth inhibitors of tim10-1 mutant yeast; S. cerevisiae tim10-1 ts strain growth, BacTiter-Glo, 24 h; inhibition, % at 20 µM; 330,000 compounds, 2.2% hits;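 active means inhibition of at least 40%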;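 further: mutant grown at 25 °C; 0% = DMSO wells with yeast and 100% = wells holding no yeast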
NALP3 yeast inh: blocks the NALP3 inflammasome reconstituted in yeast. Yeast reconstituted NLRP3/ASC/caspase-1, beta-gal luminescence, 24 h. inhibition, % at 10 µM. 330,000 compounds, 0.39% hits;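 active means inhibition of 50% or more; inactive means inhibition below 50%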;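 further: plate controls were induced DMSO wells for no effect and uninduced yeast grown without galactose for full effect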
NALP1 inh: NALP1 inhibition; S. cerevisiae NALP1/ASC/caspase-1 growth, X-gal OD620, 72 h; inhibition, % at 10 µM; 280,000 compounds, 0.61% hits; AID 2071; in the data active means inhibition mostly above about 24%, no sharp cut-off; inactive means mostly below about 32%
tim23-1 confirm: tim23-1 yeast growth inhibition, confirmed; inhibition, % at 20 µM; S. cerevisiae tim23-1 growth, BacTiter-Glo luminescence, 24 h; 4,400 compounds, 83% hits; shares compounds with tim23-1 inh;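 active means inhibition above about 39% in either of two replicate wells at 20 µM, limit read from the data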;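 further: temperature-sensitive tim23-1 mutant grown at 25 °C; 0% = DMSO wells with yeast and 100% = medium wells without yeast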
* hit, by the source's call; x = not tested or not shown; ! = not active in a repeat.

SMILES	tim23-1 inh	V-ATPase pHluor	TIM10 inh	tim10-1 inh	NALP3 yeast inh	NALP1 inh	tim23-1 confirm
Cc1cccc(N2C(=O)CC(N3CCN(Cc4ccc5c(c4)OCO5)CC3)C2=O)c1 (configuration not stated)	7	-1	-21	3	20	17	x
O=C(NC(=S)Nc1ccccc1N1CCOCC1)c1ccco1	55*	-1	33	39	-34	24	38
C/C(=N\Nc1ccc(S(=O)(=O)N2CCCCC2)cn1)c1ccc(O)cc1	35	2	39	26	2	x	x
CC(=O)c1ccc(NC(=S)NCCc2ccccn2)cc1	-5	-2	-3	5	10	18	x
Cc1sc(NC(=O)c2ccco2)nc1-c1ccccc1	56*	2	31	35	30	57	72*
CCc1c(C)nc2cc(-c3ccc(OC)c(OC)c3)nn2c1NCC1CC1	69*	-2	14	33	24	-2	46*
Cc1c(C(=O)c2ccccc2)oc2ccc3ccccc3c12	-8	0	7	7	38	4	x
CC(=O)NCC1(O)CCCC(C)C1 (configuration not stated)	2	-1	-9	15	-3	-18	x
O=S(=O)(c1ccccc1)c1nnn2c1nc(NC1CCN(Cc3ccccc3)CC1)c1ccccc12	-1	1	-1	8	10	10	x
Cc1ccc(Cl)c(OCC(=O)Nc2ccc(S(=O)(=O)NC3=NCCCCC3)cc2)c1	-3	-4	-3	-7	18	x	x
O=C(Nc1ccc(S(=O)(=O)N2CCCC2)cc1)c1ccc([N+](=O)[O-])o1	52*	-1	35	19	1	x	34*
COc1ccc(-n2c(Cn3c(=O)sc4ccccc43)nnc2SCC(=O)N2CCCC2)cc1	7	0	6	9	10	-13	x
Cc1oc2cc(O)cc(O)c2c(=O)c1-c1ccc2c(c1)OCCCO2	65*	-3	13	29	23	-47	53*
Cc1ccc2nc(-c3ccc(N)cc3)sc2c1	53*	-6	20	13	4	16	58*
Cc1csc2c(N3CCN(C(=O)Nc4ccc(Cl)c(Cl)c4)CC3)ncnc12	67*	-2	19	27	31	x	50*
CC(=O)c1cc(CC=C(C)C)c(O)cc1O	32	1	-16	13	33	6	x
CCCCNC(=O)/C(=C\c1ccc([N+](=O)[O-])o1)NC(=O)c1ccccc1	32	1	28	38	18	-28	x
O=C(CSc1nnnn1C1CCCC1)c1ccc2c(c1)OCCO2	53*	0	34	39	9	15	46*
COc1ccc(Cn2c(CCC(=O)Nc3ccc(C)c(C)c3)nc3cccnc32)cc1	7	0	1	30	19	33	x
O=C(Nc1ccc(F)cc1)C1CCN(C(=O)NCc2ccccc2)CC1	3	1	-10	9	9	10	x
COc1cccc(CSc2nnc(-c3ccc(F)cc3)o2)c1	11	3	-6	4	24	18	x
CC(=O)OCC1=C(C(=O)O)N2C(=O)[C@@H](NC(=O)Cc3ccccc3)[C@H]2SC1	x	0	x	x	x	x	x
O=C1/C(=C/c2cccc(Br)c2)SC(=S)N1/N=C/c1cc([N+](=O)[O-])ccc1O	82*	-2	18	13	31	x	30
O=C1OC(/C=C/c2ccc(Cl)cc2)=NC/1=C/c1ccco1	60*	0	24	34	1	51	42*
CCOc1cc2c3c(c1)C(C)CC(C)(C)N3C(=O)C2=O (configuration not stated)	50*	-3	30	27	28	2	55*
SMILES	tim23-1 inh	V-ATPase pHluor	TIM10 inh	tim10-1 inh	NALP3 yeast inh	NALP1 inh	tim23-1 confirm
Cc1cccc(NC(=O)NC(C)CCc2ccccc2)c1 (configuration not stated)	16	1	26	24	-4	23	x
O=C(c1ccncc1)N(Cc1ccccc1)Cc1nc2ccccc2c(=O)[nH]1	6	x	10	12	9	10	x
Cc1cccc(NC(=S)N/N=C/c2c[nH]c3ccccc23)c1	64*	-1	6	38	12	-7	-6
CCS(=O)(=O)N1CCC(C(=O)Oc2ccccc2Cl)CC1	3	2	4	11	23	16	x
CCC(C)Sc1ccc(-c2nc3cc(C)ccn3c2NC2CCCCC2)cc1 (configuration not stated)	56*	-4	32	24	16	x	47*
CC(C)c1nc(CNC(=O)C2CCC(=O)N(CCc3cccc(F)c3)C2)cs1 (configuration not stated)	-13	1	7	-2	8	-4	x
COc1ccc(OC)c(NC(=O)Nc2ccc(Cl)cc2)c1	69*	3	28	34	33	17	67*
CCOC(=O)Nc1sc2nc(C)cc(C)c2c1-n1cccc1	51*	-3	13	29	29	12	29
Cc1ccc(C(=O)Nc2ccc(S(=O)(=O)Nc3ncccn3)cc2)cc1[N+](=O)[O-]	12	5	-12	-20	22	11	x
COc1cc2cnc(-c3ccccc3)cc2cc1OC	52*	0	8	-8	47	x	44*
O=c1c2c(n3cnnc3n1C1CCCCC1)-c1ccccc1CC21CCCCC1	54*	0	30	31	-15	6	15
C#CCSc1nncn1C(=O)/C=C/c1ccccc1	52*	x	12	35	0	7	77*
Cc1ccc(C(C)NC(=O)C2CCCC2)c(C)c1 (configuration not stated)	5	1	-10	4	7	12	x
COc1ccccc1Nc1c([N+](=O)[O-])cc(C)cc1[N+](=O)[O-]	-6	-2	-19	-1	10	2	x
O=C(CCCN1C(=O)/C(=C/c2ccccc2OC(F)F)SC1=S)Nc1cccnc1	51*	2	24	16	24	x	52*
O=Cc1c[nH]c2ccc(NC(=O)OCc3ccccc3)cc12	x	3	x	x	x	x	x
O=C1/C(=C/c2cccnc2)CC/C1=C\c1cccnc1	14	6	1	11	2	28	x
COc1ccc(C2=NNC(c3cccs3)=Nc3ccc(OC)cc32)cc1	60*	-2	37	25	8	6	61*
Cn1c(C=O)c(C#Cc2ccccc2)c2ccccc21	58*	-4	21	14	14	x	63*
Cc1cccc(Oc2sc(C(=O)c3ccccc3)c(N)c2C#N)c1	55*	-1	31	33	18	-11	42*
COc1ccc(Cn2c(C(C)C)nc3sc4ccccc4c(=O)c3c2=O)cc1	62*	-5	30	23	9	x	55*
